“And” between values parts separate entries of the source, which are not always exact repeats. Equal entries are not always repeated. Out of some 5,500 compounds screened, about 2,000 (36%) were called active. Not shown: some 18% with an inconclusive outcome. Cut-off read from the data, not from the text of the source: active = normalized growth mostly below about 0.91 (no sharp cut-off); inconclusive = no clear call, values can overlap the other calls; inactive = mostly above about 0.92. The list shows a part of the results.
Assay: chemical genetic growth profiling, strain panel (AID 1159580);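 note: tested at 20 µM; growth read once vehicle control cultures reached saturation at 30 °C; 1 = growth at the plate median or of vehicle wells; lower values mean less growth of the strain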
Conditions: growth OD

Measured: normalized growth

COc1c2c(cc3c1OCO3)CC[N+](C)=C2
inactive: S. cerevisiae deletion strains, locus YAL013W, strain DEP1, active compounds read low 1 | S. cerevisiae deletion strains, locus YAL021C, strain ccr4, active compounds read low 0.977 | S. cerevisiae deletion strains, locus YAL026C, strain drs2, active compounds read low 0.995 | S. cerevisiae deletion strains, locus YAL030W, strain snc1, active compounds read low 0.994 | S. cerevisiae deletion strains, locus YBL061C, strain skt5, active compounds read low 1.01 | S. cerevisiae deletion strains, locus YBR009C, strain hhf1, active compounds read low 0.984 | S. cerevisiae deletion strains, locus YBR021W, strain FUR4, active compounds read low 1.02 | S. cerevisiae deletion strains, locus YBR023C, strain chs3, active compounds read low 1.01 | S. cerevisiae deletion strains, locus YBR171W, strain sec66, active compounds read low 0.997 | S. cerevisiae deletion strains, locus YBR229C, strain ROT2, active compounds read low 0.999 | S. cerevisiae deletion strains, locus YBR231C, strain swc5, active compounds read low 1.03 | S. cerevisiae deletion strains, locus YBR279W, strain paf1, active compounds read low 1 | S. cerevisiae deletion strains, locus YCL011C, strain gbp2, active compounds read low 0.986 | S. cerevisiae deletion strains, locus YCL016C, strain dcc1, active compounds read low 0.974 | S. cerevisiae deletion strains, locus YCL029C, strain bik1, active compounds read low 0.993 | S. cerevisiae deletion strains, locus YCL069W, strain vba3, active compounds read low 0.99 | S. cerevisiae deletion strains, locus YCR088W, strain abp1, active compounds read low 1 | S. cerevisiae deletion strains, locus YDL005C, strain med2, active compounds read low 1 | S. cerevisiae deletion strains, locus YDL035C, strain GPR1, active compounds read low 1.01 | S. cerevisiae deletion strains, locus YDL040C, strain nat1, active compounds read low 1.01 | S. cerevisiae deletion strains, locus YDL074C, strain BRE1, active compounds read low 1.04 | S. cerevisiae deletion strains, locus YDL101C, strain DUN1, active compounds read low 1.02 | S. cerevisiae deletion strains, locus YDL134C, strain PPH21, active compounds read low 1.05 | S. cerevisiae deletion strains, locus YDL185W, strain tfp1, active compounds read low 1.01 | S. cerevisiae deletion strains, locus YDL192W, strain arf1, active compounds read low 1 | S. cerevisiae deletion strains, locus YDR001C, strain nth1, active compounds read low 0.977 | S. cerevisiae deletion strains, locus YDR069C, strain doa4, active compounds read low 1.01 | S. cerevisiae deletion strains, locus YDR101C, strain arx1, active compounds read low 1 | S. cerevisiae deletion strains, locus YDR137W, strain rgp1, active compounds read low 1 | S. cerevisiae deletion strains, locus YDR150W, strain NUM1, active compounds read low 0.993 | S. cerevisiae deletion strains, locus YDR159W, strain sac3, active compounds read low 1.08 | S. cerevisiae deletion strains, locus YDR162C, strain NBP2, active compounds read low 1.05 | S. cerevisiae deletion strains, locus YDR195W, strain ref2 1.01 | S. cerevisiae deletion strains, locus YDR297W, strain sur2, active compounds read low 1.02 | S. cerevisiae deletion strains, locus YDR318W, strain mcm21, active compounds read low 1 | S. cerevisiae deletion strains, locus YDR334W, strain swr1, active compounds read low 0.991 | S. cerevisiae deletion strains, locus YDR335W, strain msn5, active compounds read low 0.996 | S. cerevisiae deletion strains, locus YDR388W, active compounds read low 0.994 | S. cerevisiae deletion strains, locus YDR392W, strain spt3, active compounds read low 0.93 | S. cerevisiae deletion strains, locus YDR502C, strain sam2, active compounds read low 1.01 | S. cerevisiae deletion strains, locus YEL003W, strain gim4, active compounds read low 1 | S. cerevisiae deletion strains, locus YEL037C, strain rad23, active compounds read low 0.986 | S. cerevisiae deletion strains, locus YEL061C, strain CIN8 (second series), active compounds read low 0.998 | S. cerevisiae deletion strains, locus YER015W, strain faa2, active compounds read low 0.998 | S. cerevisiae deletion strains, locus YER016W, strain bim1, active compounds read low 1.01 | S. cerevisiae deletion strains, locus YER110C, active compounds read low 1.01 | S. cerevisiae deletion strains, locus YER111C, strain swi4, active compounds read low 1 | S. cerevisiae deletion strains, locus YER155C, strain BEM2 (second series), active compounds read low 1.06 | S. cerevisiae deletion strains, locus YER155C, strain BEM2, active compounds read low 0.976 | S. cerevisiae deletion strains, locus YER167W, strain BCK2, active compounds read low 0.997 | S. cerevisiae deletion strains, locus YFR010W, strain ubp6, active compounds read low 0.996 | S. cerevisiae deletion strains, locus YGL078C, strain dbp3, active compounds read low 1.04 | S. cerevisiae deletion strains, locus YGL086W, strain mad1, active compounds read low 1.01 | S. cerevisiae deletion strains, locus YGL167C, strain pmr1, active compounds read low 0.993 | S. cerevisiae deletion strains, locus YGL173C, strain kem1, active compounds read low 1.02 | S. cerevisiae deletion strains, locus YGL227W, strain vid30, active compounds read low 0.999 | S. cerevisiae deletion strains, locus YGL240W, strain doc1, active compounds read low 1.02 | S. cerevisiae deletion strains, locus YGL248W, strain PDE1, active compounds read low 1.03 | S. cerevisiae deletion strains, locus YGL253W, strain hxk2, active compounds read low 1 | S. cerevisiae deletion strains, locus YGR078C, strain PAC10, active compounds read low 0.987 | S. cerevisiae deletion strains, locus YGR135W, strain pre9, active compounds read low 1.03 | S. cerevisiae deletion strains, locus YGR252W, strain gcn5, active compounds read low 1.05 | S. cerevisiae deletion strains, locus YHR013C, strain ard1, active compounds read low 0.974 | S. cerevisiae deletion strains, locus YHR027C, strain rpn1, active compounds read low 0.981 | S. cerevisiae deletion strains, locus YHR030C, strain SLT2, active compounds read low 0.989 | S. cerevisiae deletion strains, locus YHR079C, strain IRE1 (second series), active compounds read low 1.01 | S. cerevisiae deletion strains, locus YHR079C, strain IRE1, active compounds read low 1 | S. cerevisiae deletion strains, locus YHR094C, strain hxt1, active compounds read low 1 | S. cerevisiae deletion strains, locus YHR129C, strain ARP1, active compounds read low 1 | S. cerevisiae deletion strains, locus YHR142W, strain chs7, active compounds read low 0.982 | S. cerevisiae deletion strains, locus YHR200W, strain rpn10, active compounds read low 0.998 | S. cerevisiae deletion strains, locus YIL066C, strain RNR3, active compounds read low 1 | S. cerevisiae deletion strains, locus YIL073C, strain SPO22, active compounds read low 1.06 | S. cerevisiae deletion strains, locus YIL125W, strain kgd1, active compounds read low 0.995 | S. cerevisiae deletion strains, locus YIR030C, strain dcg1, active compounds read low 1.01 | S. cerevisiae deletion strains, locus YJL092W, strain hpr5, active compounds read low 0.988 | S. cerevisiae deletion strains, locus YJL095W, strain BCK1 (second series), active compounds read low 1 | S. cerevisiae deletion strains, locus YJL095W, strain BCK1, active compounds read low 1.05 and 0.977 | S. cerevisiae deletion strains, locus YJL115W, strain asf1, active compounds read low 0.977 | S. cerevisiae deletion strains, locus YJL129C, strain trk1, active compounds read low 1.01 | S. cerevisiae deletion strains, locus YJL134W, strain LCB3, active compounds read low 0.994 | S. cerevisiae deletion strains, locus YJL154C, strain vps35, active compounds read low 0.985 | S. cerevisiae deletion strains, locus YJL164C, strain tpk1, active compounds read low 0.965 | S. cerevisiae deletion strains, locus YJL166W, strain qcr8, active compounds read low 1.01 | S. cerevisiae deletion strains, locus YJL168C, strain set2, active compounds read low 1.01 | S. cerevisiae deletion strains, locus YJL187C, strain SWE1 (second series), active compounds read low 1.04 | S. cerevisiae deletion strains, locus YJL187C, strain SWE1, active compounds read low 1.02 | S. cerevisiae deletion strains, locus YJR043C, strain POL32, active compounds read low 0.99 | S. cerevisiae deletion strains, locus YJR066W, strain TOR1, active compounds read low 0.886 | S. cerevisiae deletion strains, locus YKL009W, strain mrt4, active compounds read low 1.04 | S. cerevisiae deletion strains, locus YKL068W, active compounds read low 0.996 | S. cerevisiae deletion strains, locus YKL085W, strain MDH1 (second series), active compounds read low 1.01 | S. cerevisiae deletion strains, locus YKL085W, strain MDH1, active compounds read low 1.01 | S. cerevisiae deletion strains, locus YKL160W, strain elf1, active compounds read low 0.977 | S. cerevisiae deletion strains, locus YKL190W, strain CNB1, active compounds read low 1 | S. cerevisiae deletion strains, locus YKR001C, strain vps1, active compounds read low 1.02 | S. cerevisiae deletion strains, locus YKR026C, strain gcn3, active compounds read low 0.993 | S. cerevisiae deletion strains, locus YKR091W, strain srl3, active compounds read low 0.99 | S. cerevisiae deletion strains, locus YLL001W, strain dnm1, active compounds read low 1 | S. cerevisiae deletion strains, locus YLL026W, active compounds read low 1 | S. cerevisiae deletion strains, locus YLL041C, strain sdh2, active compounds read low 0.984 | S. cerevisiae deletion strains, locus YLR027C, strain aat2, active compounds read low 1.01 | S. cerevisiae deletion strains, locus YLR039C, strain RIC1, active compounds read low 1.1 | S. cerevisiae deletion strains, locus YLR058C, strain SHM2, active compounds read low 1.02 | S. cerevisiae deletion strains, locus YLR102C, strain apc9, active compounds read low 1 | S. cerevisiae deletion strains, locus YLR113W, strain HOG1, active compounds read low 0.978 | S. cerevisiae deletion strains, locus YLR221C, strain rsa3, active compounds read low 1.04 | S. cerevisiae deletion strains, locus YLR258W, strain gsy2, active compounds read low 1.02 | S. cerevisiae deletion strains, locus YLR262C, strain YPT6 (second series), active compounds read low 0.995 | S. cerevisiae deletion strains, locus YLR262C, strain YPT6, active compounds read low 1.12 | S. cerevisiae deletion strains, locus YLR268W, strain sec22, active compounds read low 0.999 | S. cerevisiae deletion strains, locus YLR320W, strain mms22, active compounds read low 1.06 | S. cerevisiae deletion strains, locus YLR342W, strain FKS1, active compounds read low 1.01 | S. cerevisiae deletion strains, locus YLR357W, strain rsc2, active compounds read low 0.968 | S. cerevisiae deletion strains, locus YLR370C, strain arc18, active compounds read low 1 | S. cerevisiae deletion strains, locus YLR371W, strain rom2, active compounds read low 1.01 | S. cerevisiae deletion strains, locus YLR384C, strain iki3, active compounds read low 0.999 | S. cerevisiae deletion strains, locus YLR418C, strain cdc73, active compounds read low 1.03 | S. cerevisiae deletion strains, locus YML016C, strain PPZ1, active compounds read low 1.01 | S. cerevisiae deletion strains, locus YML032C, strain rad52, active compounds read low 0.999 | S. cerevisiae deletion strains, locus YML120C, strain ndi1, active compounds read low 0.977 | S. cerevisiae deletion strains, locus YML124C, strain tub3, active compounds read low 1.01 | S. cerevisiae deletion strains, locus YMR058W, strain fet3, active compounds read low 1 | S. cerevisiae deletion strains, locus YMR078C, strain ctf18, active compounds read low 1 | S. cerevisiae deletion strains, locus YMR125W, strain sto1, active compounds read low 0.923 | S. cerevisiae deletion strains, locus YMR129W, active compounds read low 0.996 | S. cerevisiae deletion strains, locus YMR205C, strain PFK2, active compounds read low 0.975 | S. cerevisiae deletion strains, locus YMR223W, strain ubp8, active compounds read low 1.02 | S. cerevisiae deletion strains, locus YMR231W, strain pep5, active compounds read low 1.01 | S. cerevisiae deletion strains, locus YMR307W, strain GAS1, active compounds read low 1.03 | S. cerevisiae deletion strains, locus YNL067W, strain RPL9B, active compounds read low 1.03 | S. cerevisiae deletion strains, locus YNL071W, strain lat1, active compounds read low 0.998 | S. cerevisiae deletion strains, locus YNL183C, strain NPR1, active compounds read low 0.923 | S. cerevisiae deletion strains, locus YNL209W, strain ssb2, active compounds read low 0.992 | S. cerevisiae deletion strains, locus YNL233W, strain BNI4, active compounds read low 1.01 | S. cerevisiae deletion strains, locus YNL248C, strain rpa49, active compounds read low 0.924 | S. cerevisiae deletion strains, locus YNL250W, strain rad50, active compounds read low 1.03 | S. cerevisiae deletion strains, locus YNL271C, strain bni1, active compounds read low 1.03 | S. cerevisiae deletion strains, locus YNL298W, strain CLA4, active compounds read low 0.992 | S. cerevisiae deletion strains, locus YNL307C, strain MCK1, active compounds read low 1.01 | S. cerevisiae deletion strains, locus YNL322C, strain KRE1 (second series), active compounds read low 0.997 | S. cerevisiae deletion strains, locus YNR049C, strain mso1, active compounds read low 0.979 | S. cerevisiae deletion strains, locus YNR052C, strain pop2, active compounds read low 1.01 | S. cerevisiae deletion strains, locus YOL012C, strain htz1 0.651 | S. cerevisiae deletion strains, locus YOL147C, strain pex11, active compounds read low 1 | S. cerevisiae deletion strains, locus YOR001W, strain rrp6, active compounds read low 1.03 | S. cerevisiae deletion strains, locus YOR061W, strain CKA2, active compounds read low 1.01 | S. cerevisiae deletion strains, locus YOR069W, strain VPS5, active compounds read low 1 | S. cerevisiae deletion strains, locus YOR070C, strain gyp1, active compounds read low 1.02 | S. cerevisiae deletion strains, locus YOR080W, strain dia2, active compounds read low 1.02 | S. cerevisiae deletion strains, locus YOR083W, strain WHI5, active compounds read low 0.97 | S. cerevisiae deletion strains, locus YOR106W, strain vam3, active compounds read low 0.937 | S. cerevisiae deletion strains, locus YOR136W, strain idh2, active compounds read low 1.03 | S. cerevisiae deletion strains, locus YOR144C, strain elg1, active compounds read low 1 | S. cerevisiae deletion strains, locus YOR184W, strain ser1, active compounds read low 0.996 | S. cerevisiae deletion strains, locus YOR231W, strain MKK1, active compounds read low 0.994 | S. cerevisiae deletion strains, locus YOR265W, strain rbl2, active compounds read low 0.996 | S. cerevisiae deletion strains, locus YOR270C, strain vph1, active compounds read low 0.991 | S. cerevisiae deletion strains, locus YOR290C, strain snf2, active compounds read low 0.919 | S. cerevisiae deletion strains, locus YOR316C, strain cot1, active compounds read low 1.01 | S. cerevisiae deletion strains, locus YPL051W, strain arl3, active compounds read low 1.03 | S. cerevisiae deletion strains, locus YPL078C, strain atp4, active compounds read low 0.952 | S. cerevisiae deletion strains, locus YPL106C, strain sse1, active compounds read low 0.972 | S. cerevisiae deletion strains, locus YPL240C, strain hsp82, active compounds read low 1.01 | S. cerevisiae deletion strains, locus YPL256C, strain CLN2, active compounds read low 0.975 | S. cerevisiae deletion strains, locus YPR119W, strain clb2, active compounds read low 1.01 | S. cerevisiae deletion strains, locus YPR141C, strain kar3, active compounds read low 1.01 | S. cerevisiae deletion strains, locus YPR163C, strain tif3, active compounds read low 1.02 | S. cerevisiae deletion strains, locus YPR167C, strain met16, active compounds read low 1.01 | S. cerevisiae deletion strains, strain wtn01, active compounds read low 1 | S. cerevisiae strains, strain wild type, active compounds read low 1

Reference: PubChem BioAssay AID1159580 (chemical genetic matrix, 2015)
